Source: ChEMBL document CHEMBL4513216, “Probing the Open Global Health Chemical Diversity Library for Multistage-Active Starting Points for Next-Generation Antimalarials” (ACS Infect Dis, 2020)
The whole screen tested about 68,000 compounds, of which about 2,700 (4%) showed an effect of 50% or more. Only a selection was taken, and strong results are over-represented in it overall.

Each compound was assayed on Plasmodium berghei (assay: Screen against P. berghei liver stage (PbLuc), transformed with Luciferase, at 2uM). Conditions: tested at 2 uM.
Format: functional, HepG2

Row | Structure (SMILES) | INHIBITION [%]
1 | O=S1(=O)COCCN1Cc1ccc(Cl)c(F)c1 | 51.45
2 | CSC(C)C(=O)NS(=O)(=O)c1ccc(F)c(C(F)(F)F)c1 (centres undefined) | 51.48
3 | CCc1ccc(S(=O)(=O)N2CCCn3ncnc32)s1 | 13.38
4 | Cc1ccn(CCC(=O)NCCc2ccco2)n1 | -0.14
5 | O=C(COC1CCCCC1)Nc1ccn(CCc2ccncc2)n1 | 13.99
6 | COC(=O)NCCC(=O)NC(C)Cc1ccccc1Br (centres undefined) | 63.46
7 | Cc1noc(C(C)C)c1C(=O)NCCCN1CCC(C)CC1 | -15.34
8 | Cn1ncc2c1CN(Cc1cccnc1)CC2COCC1CC1 (centres undefined) | -12.27
9 | COc1ccccc1CCNC(=O)CNC1CCc2nc(C)nn2C1 (centres undefined) | 35.56
10 | Cc1c(F)cccc1S(=O)(=O)NC(C)(C)CN | 36.53
11 | CC(Nc1ccc2c(c1)CCC2)c1nc(C2CC2)no1 (centres undefined) | 6.47
12 | Cc1noc(C)c1CN1C(=O)[C@@H]2CC[C@H]1CN(Cc1cccnc1N)C2 | 31.38
13 | Cc1cc(Cc2ccccc2)cc(C2CCCNC2)n1 (centres undefined) | -24.98
14 | CCCc1cc(N(CCOC)CC(F)F)n2ncnc2n1 | 55.18
15 | O=C(N[C@@H]1CCC[C@@H](N2CCOCC2)[C@@H]1O)c1cc2ccccc2[nH]1 | 8.26
16 | O=C1CCCN1Cc1nnc2n1CCN(Cc1ccccn1)CC2 | 51.26
17 | Cc1cnc(N2C(=O)CSC2c2ccc(N(C)C)cc2)s1 (centres undefined) | -8.23
18 | COc1cc2[nH]c(=O)c(CN3CCCC3C)cc2c(OC)c1OC (centres undefined) | -5.51
19 | CCc1noc(CNc2ccc(C(=O)N3CCCC3)cc2C)n1 | 24.15
20 | O=C(c1c(F)cc(Br)cc1F)N1CCc2cnccc21 | -62.99
21 | Cc1cccc(NC(=O)CCC(=O)NCC(=O)c2ccccc2F)c1 | 22.31
22 | COCCO[C@H]1CCN(C(=O)c2ccno2)[C@H]1Cc1cnn(C)c1 | 1.02

Row | Structure (SMILES) | INHIBITION [%]
23 | CNc1nc(C(=O)NCC2CCOc3ccccc3C2)cs1 (centres undefined) | 76.82
24 | Cc1cc(C)cc(C(=O)N2CCCN(CC(N)=O)CC2)c1 | 16.13
25 | CNC(=O)c1cccnc1N1CCN(Cc2ccccc2)C(CCO)C1 (centres undefined) | -4.52
26 | O=C1CC(c2ccncc2)C2(CCN(CC3CC3)CC2)N1 (centres undefined) | 22.2
27 | O=C(CC(F)(F)F)Nc1cc(F)ccc1OCC1CCCO1 (centres undefined) | 56.03
28 | CNC(=O)c1cc2c(nc1NC(C)C)CCNCC2 | -9.98
29 | Cc1cc(C)c(CNC(=O)C2COc3ccccc3C2)c(=O)[nH]1 (centres undefined) | -68.78
30 | COc1ccc(C[C@H]2CN(C(=O)c3cscn3)CC[C@@H]2OC)cc1 | -6.39
31 | CNC(=O)CCN(C)CC1(c2ccc(Br)cc2)CC1 | -43.52
32 | Cc1cnc(CN(C)C2CCN(CC(=O)Nc3nccs3)C2)o1 (centres undefined) | 23.24
33 | CCN(CC)C(=O)[C@@H]1C[C@H](n2cc(-c3cccc(OC)c3)nn2)CN1 | 36.28
34 | Cc1ccsc1-c1nccn1CCS(C)(=O)=O | 38.1
35 | Cc1cnc(CNC(=O)[C@@]23CCO[C@@H]2CCN(C2CCCC2)C3)cn1 | -7.71
36 | CNC(=O)CCN(C)c1nc(-c2ccncc2)nc2c1CCNC2 | 24.54
37 | CCc1ccc(C(=O)N2CCN(CC(C)O)CC2)o1 (centres undefined) | 54.85
38 | O=C(CCOc1ccccc1)N1CCCC(c2ncc[nH]2)C1 (centres undefined) | 2.06
39 | O=C(Cc1ccc2c(c1)OCC2)Nc1nc[nH]n1 | 8.14
40 | CC1CCN(C(=O)[C@H]2C[C@@H]3CCN(CC4CCOCC4)C[C@@H]3O2)CC1 | -21.33
41 | CSc1ccc(C(=O)C2CCCN(C(=O)CCCn3cncn3)C2)cc1 (centres undefined) | 49.98
42 | CN(C(=O)c1ccc[nH]1)C1CCC(NC(=O)OC(C)(C)C)CC1 (centres undefined) | 48.21
43 | CN(CC1Cc2ccccc2CN1C)C(=O)CSc1nccn1C (centres undefined) | 53.61
44 | COCCn1cnc(-c2cc(C(=O)NC(C)C)c3ccccn23)c1 | 1.48

Row | Structure (SMILES) | INHIBITION [%]
45 | CS(=O)(=O)c1ccccc1NC(=O)N[C@@H]1c2ccccc2C[C@@H]1O | -11.32
46 | Cc1cc(NC(=O)NC2CCCc3c2cnn3CCO)n(C)n1 (centres undefined) | 32.55
47 | CC(C)N1CCO[C@H]2CN(C(=O)c3ccsc3)C[C@H]21 | 65.32
48 | CCN1CCOCC2(CCCN(C(=O)c3conc3C)C2)C1 (centres undefined) | 16.67
49 | CC1CCC(O)(CSc2nnnn2C)CC1 (centres undefined) | 4.91
50 | Oc1cc(CN2CCCCC2c2cccnc2)nc2c(F)cccc12 (centres undefined) | 57.75
51 | CCOCCCNC(=O)C1(C)CCC(=O)N1c1ccccc1F (centres undefined) | 19.99
52 | Cc1cc(C)n(CCCC(=O)N2CCc3ncc(Cl)cc3C2)n1 | 51.99
53 | Cn1cccc1CN1CCC2(CCCN(C(=O)Cc3cccnc3)C2)C1 (centres undefined) | -4.92
54 | Cc1noc(Cl)c1CCC(=O)N1CCN(CC(C)(C)O)CC1 | 21.89
55 | O=C1N(Cc2ccccc2)C[C@H]2CN(Cc3ccccc3Cl)CCN12 | 64.44
56 | CCN(C)C(=O)c1ccc2c(c1)C(c1nc[nH]n1)CN2S(C)(=O)=O (centres undefined) | 53.55
57 | COc1ccccc1C1(CNc2ncc(S(N)(=O)=O)s2)CC1 | 7.67
58 | COc1cccc(CC(=O)N2CCc3ncnc(NC(C)C)c3CC2)c1 | 2.71
59 | CN(C)S(=O)(=O)N1CCOC(c2cccc(-c3cncnc3)n2)C1 (centres undefined) | -12.93
60 | Cc1noc(C(C)N2CCN(c3ncnc4ccccc34)CC2)n1 (centres undefined) | 4.34
61 | NC(=O)c1ccc(N2CCN(Cc3c(Cl)cncc3Cl)CC2)nc1 | -20.93
62 | CC(=O)N1CCC2(CCCN(S(=O)(=O)c3ccccc3)C2)C1 (centres undefined) | 52.36
63 | O=C(c1cnccn1)N1C[C@@H](OCc2cccnc2)[C@H]2OCCC[C@H]21 | -39.95
64 | COc1c(CNC2CCOc3ccccc32)c(C)nn1C (centres undefined) | 64.08
65 | CCCN1CCC(c2nc3ccc(-c4ccccc4)cn3n2)CC1 | 13.16
66 | CCCNC(=O)N1CCc2ccc(S(=O)(=O)N3CCN(C)CC3)cc2C1 | 30.62

Row | Structure (SMILES) | INHIBITION [%]
67 | CN(Cc1n[nH]c2c1CCCC2)c1nc(C2CC2)nc2c1CCNCC2 | 14.55
68 | COc1cc(C)ccc1S(=O)(=O)N1CC[C@](C)(O)[C@H](C)C1 | -11.41
69 | CCn1ccnc1CN1CCN(CC(O)CN2CCOCC2)CC1 (centres undefined) | 38.68
70 | Cc1nn(C)c(C)c1-c1cnc(C2CCCN(C)C2)cn1 (centres undefined) | 22.81
71 | CN(CC(=O)N1CCC(Oc2ccc(C(F)(F)F)cn2)CC1)S(C)(=O)=O | 17.26
72 | Cn1c(=NC(=O)CSCC(=O)Nc2nccs2)sc2ccccc21 | -29.3
73 | CC(C)[C@H](Nc1nc(C2CCCC2)nc2c1cnn2C)C(N)=O | 23.16
74 | CCn1nnc2c1C(COCCN(C)C)CN(S(=O)(=O)CC)C2 (centres undefined) | 29.19
75 | O=C(NCCn1cccn1)c1nnc2ccccc2n1 | 7.42
76 | COc1cc(C2SCC(=O)Nc3n[nH]cc32)cc(OC)c1O (centres undefined) | -33.37
77 | O=C1CSC(c2ccncc2)c2c[nH]nc2N1 (centres undefined) | 76.13
78 | CC(Cn1cncn1)NC(=O)NCC(C)(C)Cc1ccccc1 (centres undefined) | 46.98
79 | CCc1nc(C)c(C(=O)N(C)Cc2cnc3ccccn23)o1 | 52.81
80 | N#Cc1cccnc1N1CCCN(C(=O)CCc2nccs2)CC1 | -71.75
81 | CC(C)(C)c1nnc(CN2CCCC(c3cc(C(N)=O)[nH]n3)C2)o1 (centres undefined) | -47.97
82 | Cc1ccn(CCC(=O)NCc2ccc(C)o2)n1 | 19.49
83 | CCS(=O)(=O)N1CCC(c2nnc(C3CC3)o2)CC1 | 54.82
84 | COCCC1(CNC(=O)NCC2CCC2)CCC1 | 29.43
85 | CSCCC(=O)N1CCCN(c2ccccc2C)CC1 | 0.31
86 | Cc1cc(CN2CC[C@H]3C[C@H](C(=O)N4CCC(C)CC4)O[C@H]3C2)no1 | 34.88
87 | CCN1CCCC12CCCN(c1ncccn1)C2 (centres undefined) | -23.31
88 | CCOC(=O)NCC(=O)Nc1nc2ccccc2n1C(C)(C)C | 30.23

Row | Structure (SMILES) | INHIBITION [%]
89 | O=C(c1ccc[nH]1)N1CCc2c(COCc3ccncc3)cncc2C1 | -18.76
90 | CCOCCCNC(=O)NCc1c(C)nn(C)c1C | 6.4
91 | COc1ccc(N(C)C(=O)C2CN(C)CCO2)cc1Cl (centres undefined) | -18.04
92 | CCS(=O)(=O)N1CC(=O)N(CCCc2ccccc2)CC(O)C1 (centres undefined) | 12.44
93 | CC(C)OCc1cccc(NC(=O)N(C)Cc2ncnn2C)c1 | 31.51
94 | Cc1ccc(-c2nc(CN3CCN(CC(=O)N(C)C)CC3)cs2)o1 | 4.18
95 | Cn1ccc(C(=O)N2CCC(Cc3cccc4cccnc34)C2)n1 (centres undefined) | 9.79
96 | CN(Cc1ccco1)C[C@H]1OC[C@@H]2CN(c3ncc(F)cn3)CC[C@@H]21 | 17.89
97 | Cc1nccn1-c1ccccc1CNC(=O)c1cn(CCN)nn1 | -27.6
98 | COc1cccc(NC(=O)NCC(Cc2cnn(C)c2)C(N)=O)c1 (centres undefined) | 55.25
99 | OCCN(Cc1nc(-c2ccc3c(c2)OCO3)no1)CC1CC1 | 83.98
100 | CCCC(=O)N1CCCCC1c1nc(N(C)C)ncc1-c1cc(C)no1 (centres undefined) | -54.53
101 | Cc1cc(F)ccc1NC(=O)NCC(C)N1CCOCC1 (centres undefined) | 48.59
102 | COCCNC(=O)c1cnc(N(C)C)nc1C | 12.85
103 | Cn1cnnc1C1CCN(c2nc3ccccc3o2)CC1 | 53.81
104 | CCN1CCN(c2ccccc2NC(=O)N(C)C2CCSC2)CC1 (centres undefined) | 25.08
105 | Cc1cccc2c1nc(COCC(=O)O)n2-c1cnc(N)cn1 | -15.37
106 | c1c(CN2CCCC2)nc2n1CCNC2 | -102.41
107 | CC(C)=CCN1CCN(S(=O)(=O)c2cn(C)cn2)[C@H]2CS(=O)(=O)C[C@H]21 | 50.98
108 | Fc1ccc(-c2c[nH]c([C@@H]3COCCN3)n2)cc1 | 32.59
109 | CC(C)OCCC(=O)NCCC(=O)N1CCN(c2ccccn2)CC1 | -8.63
